About 7,900 targets were measured; listed, in parts, are those with a hit and a random draw of the rest. About 0.6% of all pairs of compound and target were hits. A number with no mark means an inactive call.
Columns and labels:
Experiment in all cases: log2 fold change, soluble protein after heating vs DMSO (PISA); higher = thermal stabilisation; K562 cells, 10 uM, 30 min; active = over 0.2 and 3.5 SD of the protein, either way, in both replicates (recomputed)
[1] = compound: CC[C@@H]1C(=O)N(C)c2cnc(Nc3ccc(C(=O)NC4CCN(C)CC4)cc3OC)nc2N1C1CCCC1
How it was run: (§1)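 K562 cells at 2×10^6 cells/mL were treated with 10 μM compound for 30 min. Aliquots were heated for 3 min across 48°C-58°C, pooled, and extracted in PBS with 0.5% NP-40 at 4°C; soluble protein was the supernatant after 21,000xg for 90 min. Soluble protein was quantified by TMTpro 16plex LC-MS/MS with channel sums equalised, and reported as log2 fold change in thermal stability against DMSO controls, with values from duplicates.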

volasertib = compound: CC[C@@H]1C(=O)N(C)c2cnc(Nc3ccc(C(=O)N[C@H]4CC[C@H](N5CCN(CC6CC6)CC5)CC4)cc3OC)nc2N1C(C)C [volasertib]
How it was run: as §1

[2] = compound: CC[C@H](C)N1C=C(C2=C(C=C(C=C21)C3=CN=C(C=C3)N4CCNCC4)C(=O)NCC5=C(C=C(NC5=O)C)C)C
How it was run: as §1

epoxomicin = compound: CC[C@H](C)[C@@H](C(=O)N[C@@H]([C@@H](C)O)C(=O)N[C@@H](CC(C)C)C(=O)[C@]1(CO1)C)NC(=O)[C@H]([C@@H](C)CC)N(C)C(=O)C [epoxomicin]
How it was run: as §1

[3] = compound: CCn1c(C(=O)N(C2CC2)C2CC2)cc2c3c(ncn3C)c(Nc3cc(C)n(C)n3)nc21
How it was run: as §1

[4] = compound: CCn1cc(-c2ccnc3[nH]c(-c4cccc(CN(C)C)c4)cc23)c(-c2ccc(NC(=O)N(C)C)cc2)n1
How it was run: as §1

[5] = compound: CN(C)CC(=O)Nc1ccc2[nH]c(=O)c3ccccc3c2c1
How it was run: as §1

rosiglitazone = compound: CN(CCOC1=CC=C(C=C1)C[C@H]2C(=O)NC(=O)S2)C3=CC=CC=N3 (racemic) [rosiglitazone]
How it was run: as §1

[6] = compound: CN1C2=C(C3=C1C(=O)N(N=C3)CC4=CC(=CC=C4)N)SC(=C2)S(=O)C
How it was run: as §1

[7] = compound: CN1CCC(CNc2ccc3ncc(-c4cccc(OC(F)(F)F)c4)n3n2)CC1
How it was run: as §1

Chain of UniProt Q9C0E8 (Q9C0E8 whole entry, looked up): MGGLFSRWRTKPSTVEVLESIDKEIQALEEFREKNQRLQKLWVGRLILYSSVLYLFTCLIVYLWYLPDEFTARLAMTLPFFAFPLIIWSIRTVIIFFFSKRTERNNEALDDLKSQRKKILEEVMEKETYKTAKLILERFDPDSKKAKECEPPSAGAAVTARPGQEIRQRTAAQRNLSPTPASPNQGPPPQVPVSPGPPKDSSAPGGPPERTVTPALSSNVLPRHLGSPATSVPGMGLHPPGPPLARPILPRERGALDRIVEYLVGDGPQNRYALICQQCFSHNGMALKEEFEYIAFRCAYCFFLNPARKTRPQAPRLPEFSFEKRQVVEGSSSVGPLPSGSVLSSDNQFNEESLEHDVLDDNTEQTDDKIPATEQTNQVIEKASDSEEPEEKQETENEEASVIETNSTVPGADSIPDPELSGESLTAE
Chain of UniProt O43318 (O43318 whole entry, looked up): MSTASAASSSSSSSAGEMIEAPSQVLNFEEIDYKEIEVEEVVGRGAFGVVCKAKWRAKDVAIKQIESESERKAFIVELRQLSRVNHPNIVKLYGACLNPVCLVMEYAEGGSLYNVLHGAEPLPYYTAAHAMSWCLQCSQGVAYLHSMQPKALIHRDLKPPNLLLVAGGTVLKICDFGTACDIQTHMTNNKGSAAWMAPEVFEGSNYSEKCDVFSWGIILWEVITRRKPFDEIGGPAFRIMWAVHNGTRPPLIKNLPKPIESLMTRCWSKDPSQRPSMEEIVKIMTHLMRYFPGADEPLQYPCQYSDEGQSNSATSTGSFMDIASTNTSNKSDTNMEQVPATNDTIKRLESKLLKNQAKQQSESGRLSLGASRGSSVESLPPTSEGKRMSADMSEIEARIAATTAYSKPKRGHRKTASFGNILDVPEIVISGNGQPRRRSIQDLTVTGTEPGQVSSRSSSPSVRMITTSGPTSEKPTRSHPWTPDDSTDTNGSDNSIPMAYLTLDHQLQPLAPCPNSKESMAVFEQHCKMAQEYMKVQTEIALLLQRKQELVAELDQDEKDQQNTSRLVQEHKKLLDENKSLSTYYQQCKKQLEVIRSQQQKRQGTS
Chain of UniProt P13473 (P13473 whole entry, looked up): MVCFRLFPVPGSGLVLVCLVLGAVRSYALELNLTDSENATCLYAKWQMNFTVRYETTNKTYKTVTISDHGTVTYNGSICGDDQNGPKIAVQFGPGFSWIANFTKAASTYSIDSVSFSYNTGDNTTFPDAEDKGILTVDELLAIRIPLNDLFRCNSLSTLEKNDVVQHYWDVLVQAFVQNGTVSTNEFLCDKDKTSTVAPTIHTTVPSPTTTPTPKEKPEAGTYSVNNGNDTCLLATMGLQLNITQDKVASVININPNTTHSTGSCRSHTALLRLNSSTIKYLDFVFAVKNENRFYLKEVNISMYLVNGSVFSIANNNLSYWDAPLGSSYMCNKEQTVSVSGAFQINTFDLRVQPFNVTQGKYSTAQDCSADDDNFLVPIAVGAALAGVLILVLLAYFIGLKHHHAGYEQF
Chain of UniProt Q86UP2 (Q86UP2 whole entry, looked up): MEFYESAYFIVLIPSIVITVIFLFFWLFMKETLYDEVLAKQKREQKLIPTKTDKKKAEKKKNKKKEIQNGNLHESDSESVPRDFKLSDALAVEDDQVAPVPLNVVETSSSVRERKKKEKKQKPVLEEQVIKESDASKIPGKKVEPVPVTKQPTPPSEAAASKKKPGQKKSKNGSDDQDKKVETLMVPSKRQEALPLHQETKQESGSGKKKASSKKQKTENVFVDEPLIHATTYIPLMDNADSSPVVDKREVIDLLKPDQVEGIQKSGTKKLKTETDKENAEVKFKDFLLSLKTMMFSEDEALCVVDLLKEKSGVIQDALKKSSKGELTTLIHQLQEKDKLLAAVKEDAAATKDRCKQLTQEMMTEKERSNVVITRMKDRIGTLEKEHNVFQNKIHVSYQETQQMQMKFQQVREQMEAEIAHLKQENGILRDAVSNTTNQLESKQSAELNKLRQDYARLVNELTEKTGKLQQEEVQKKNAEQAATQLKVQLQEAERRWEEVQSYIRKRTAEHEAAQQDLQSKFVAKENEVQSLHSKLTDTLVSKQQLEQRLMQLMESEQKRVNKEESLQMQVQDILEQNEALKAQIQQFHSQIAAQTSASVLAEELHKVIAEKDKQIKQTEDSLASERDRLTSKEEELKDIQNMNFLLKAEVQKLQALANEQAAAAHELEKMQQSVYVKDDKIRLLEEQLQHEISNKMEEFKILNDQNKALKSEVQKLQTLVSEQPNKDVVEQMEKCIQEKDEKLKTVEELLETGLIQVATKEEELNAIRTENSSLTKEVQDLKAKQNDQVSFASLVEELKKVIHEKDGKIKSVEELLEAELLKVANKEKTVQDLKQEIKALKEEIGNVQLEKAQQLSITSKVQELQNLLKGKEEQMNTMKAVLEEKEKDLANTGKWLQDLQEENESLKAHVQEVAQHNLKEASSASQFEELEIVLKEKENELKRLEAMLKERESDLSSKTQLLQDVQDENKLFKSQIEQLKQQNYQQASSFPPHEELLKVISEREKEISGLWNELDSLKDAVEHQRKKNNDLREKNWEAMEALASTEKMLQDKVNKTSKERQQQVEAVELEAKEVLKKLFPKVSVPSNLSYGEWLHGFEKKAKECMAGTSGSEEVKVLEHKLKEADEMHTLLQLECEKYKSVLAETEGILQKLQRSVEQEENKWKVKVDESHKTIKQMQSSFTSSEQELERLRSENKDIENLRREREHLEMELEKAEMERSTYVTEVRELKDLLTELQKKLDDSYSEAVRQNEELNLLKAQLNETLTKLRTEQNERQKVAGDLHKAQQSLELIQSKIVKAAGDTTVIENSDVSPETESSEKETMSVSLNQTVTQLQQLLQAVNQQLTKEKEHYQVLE
Chain of UniProt Q13257 (Q13257 whole entry, looked up): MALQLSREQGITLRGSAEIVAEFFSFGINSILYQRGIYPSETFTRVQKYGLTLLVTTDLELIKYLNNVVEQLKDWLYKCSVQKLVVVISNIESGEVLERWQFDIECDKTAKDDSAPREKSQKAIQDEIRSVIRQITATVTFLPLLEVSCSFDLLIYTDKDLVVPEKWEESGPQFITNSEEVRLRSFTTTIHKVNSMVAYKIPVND
Chain of UniProt Q86X29 (Q86X29 whole entry, looked up): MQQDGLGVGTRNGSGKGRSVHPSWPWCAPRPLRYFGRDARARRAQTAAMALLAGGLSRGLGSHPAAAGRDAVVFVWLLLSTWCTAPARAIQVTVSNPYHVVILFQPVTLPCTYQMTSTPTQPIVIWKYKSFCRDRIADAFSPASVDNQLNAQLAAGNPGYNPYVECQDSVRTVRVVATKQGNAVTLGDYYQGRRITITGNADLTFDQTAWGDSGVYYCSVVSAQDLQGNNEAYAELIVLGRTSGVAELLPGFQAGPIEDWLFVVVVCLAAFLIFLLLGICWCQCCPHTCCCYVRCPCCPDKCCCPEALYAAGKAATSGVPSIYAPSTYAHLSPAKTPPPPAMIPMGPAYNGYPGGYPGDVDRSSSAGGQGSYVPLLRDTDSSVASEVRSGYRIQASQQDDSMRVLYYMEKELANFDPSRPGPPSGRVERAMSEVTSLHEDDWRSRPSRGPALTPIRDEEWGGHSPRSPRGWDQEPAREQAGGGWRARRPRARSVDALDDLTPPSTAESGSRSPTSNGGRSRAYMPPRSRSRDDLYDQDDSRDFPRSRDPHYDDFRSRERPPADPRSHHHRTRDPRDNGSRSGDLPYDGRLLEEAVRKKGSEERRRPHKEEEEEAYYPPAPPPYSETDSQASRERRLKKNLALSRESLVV
Chain of UniProt P20700 (P20700 whole entry, looked up): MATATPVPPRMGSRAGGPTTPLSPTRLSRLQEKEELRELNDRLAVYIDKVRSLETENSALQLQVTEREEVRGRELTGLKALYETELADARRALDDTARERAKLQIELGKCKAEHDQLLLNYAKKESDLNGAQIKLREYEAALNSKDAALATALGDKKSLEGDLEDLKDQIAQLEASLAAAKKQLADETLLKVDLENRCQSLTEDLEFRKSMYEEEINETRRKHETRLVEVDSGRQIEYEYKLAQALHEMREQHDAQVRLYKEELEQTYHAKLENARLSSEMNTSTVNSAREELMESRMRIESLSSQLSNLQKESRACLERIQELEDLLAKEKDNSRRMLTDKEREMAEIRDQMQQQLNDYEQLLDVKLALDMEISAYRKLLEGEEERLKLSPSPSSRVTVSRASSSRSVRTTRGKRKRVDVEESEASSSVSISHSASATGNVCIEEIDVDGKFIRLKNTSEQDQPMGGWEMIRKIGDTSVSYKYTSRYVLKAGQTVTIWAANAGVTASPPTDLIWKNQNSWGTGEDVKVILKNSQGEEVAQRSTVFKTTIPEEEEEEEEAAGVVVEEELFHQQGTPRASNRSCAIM
Chain of UniProt P46734 (P46734 whole entry, looked up): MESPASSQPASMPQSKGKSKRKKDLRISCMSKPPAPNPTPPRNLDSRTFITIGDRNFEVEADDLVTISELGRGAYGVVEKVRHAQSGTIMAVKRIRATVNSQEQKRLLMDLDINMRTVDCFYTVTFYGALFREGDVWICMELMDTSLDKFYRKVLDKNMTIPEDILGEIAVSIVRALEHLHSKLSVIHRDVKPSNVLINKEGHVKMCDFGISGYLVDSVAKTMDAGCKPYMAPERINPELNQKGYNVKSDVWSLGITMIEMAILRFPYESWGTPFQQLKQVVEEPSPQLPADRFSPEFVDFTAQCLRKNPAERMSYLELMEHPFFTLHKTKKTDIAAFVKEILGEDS
Chain of UniProt P49006 (P49006 whole entry, looked up): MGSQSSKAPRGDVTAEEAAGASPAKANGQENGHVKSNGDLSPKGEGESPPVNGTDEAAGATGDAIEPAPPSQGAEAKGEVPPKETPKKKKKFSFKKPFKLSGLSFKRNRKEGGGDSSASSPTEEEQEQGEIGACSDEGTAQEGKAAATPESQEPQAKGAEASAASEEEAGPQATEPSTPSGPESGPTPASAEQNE
Chain of UniProt P10620 (P10620 whole entry, looked up): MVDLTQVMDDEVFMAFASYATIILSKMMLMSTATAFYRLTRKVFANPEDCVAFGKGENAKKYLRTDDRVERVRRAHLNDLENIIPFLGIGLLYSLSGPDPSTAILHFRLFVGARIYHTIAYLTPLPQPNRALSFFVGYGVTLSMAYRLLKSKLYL

Target | log2 fold change [1] | log2 fold change (volasertib) | log2 fold change [2] | log2 fold change (epoxomicin) | log2 fold change [3] | log2 fold change [4] | log2 fold change [5] | log2 fold change (rosiglitazone) | log2 fold change [6] | log2 fold change [7]
IRF2BPL (UniProt Q9H1B7) | 0.01 | -0.043 | -0.012 | 0.108 | -0.042 | -0.023 | 0.036 | 0.067 | -0.068 | -0.018
INPP5B (UniProt P32019) | 0.021 | -0.04 | 0.002 | 0.007 | -0.029 | 0.031 | 0.057 | 0.012 | 0.12 | 0.003
MAD2L1 (UniProt Q13257) | -0.058 | -0.381 (active) | 0.016 | -0.045 | 0 | -0.038 | 0.002 | 0.052 | -0.081 | -0.166
MAP1LC3B2 (UniProt A6NCE7) | -0.074 | -0.072 | 0.05 | 0 | -0.003 | 0.004 | 0 | 0.044 | -0.015 | 0.108
LPCAT3 (UniProt Q6P1A2) | 0.146 | -0.026 | -0.008 | -0.005 | 0.062 | -0.063 | 0.087 | -0.042 | -0.093 | -0.202
LMBRD1 (UniProt Q9NUN5) | -0.073 | 0.032 | 0.015 | 0.065 | -0.01 | -0.015 | 0.015 | -0.016 | 0.133 | -0.351
LTN1 isoform 3 (UniProt O94822) | -0.16 | -0.459 (active) | 0.079 | -0.012 | -0.075 | -0.019 | 0.043 | 0.05 | 0.06 | -0.498 (active)
IMMT isoform 2 (UniProt Q16891) | -0.043 | -0.046 | -0.002 | -0.052 | 0.074 | -0.031 | 0.086 | -0.009 | 0.067 | 0.249
MARCKS (UniProt P29966) | 0.035 | -0.027 | -0.091 | -0.044 | 0 | 0.268 (active) | -0.043 | 0.03 | -0.014 | 0.089
MGST1 (UniProt P10620) | 0.037 | 0.039 | -0.043 | 0.003 | -0.025 | -0.158 | 0.012 | -0.037 | -0.079 | 0.086
KTN1 (UniProt Q86UP2) | 0.039 | -0.242 | 0.028 | 0.037 | 0.091 | 0.084 | 0.006 | -0.009 | 0.127 | -0.006
LSR (UniProt Q86X29) | 0.109 | 0.068 | -0.02 | -0.021 | -0.013 | 0.011 | -0.033 | 0.011 | -0.001 | 0.214 (active)
MAP2K3 isoform 3 (UniProt P46734) | -0.041 | -0.17 | 0.09 | -0.035 | -0.017 | 0.039 | 0.038 | 0.018 | -0.054 | -0.121
LNPK (UniProt Q9C0E8) | 0.02 | 0.024 | -0.038 | -0.007 | -0.032 | 0.018 | -0.042 | 0.01 | 0.012 | 0.059
MFN2 (UniProt O95140) | -0.1 | -0.23 | 0.011 | 0.047 | -0.004 | 0.011 | 0.009 | 0.03 | -0.011 | -0.213
KDM3B (UniProt Q7LBC6) | -0.164 | -0.349 (active) | 0.06 | 0.061 | -0.024 | 0.001 | 0.043 | 0.048 | -0.049 | -0.071

Target | log2 fold change [1] | log2 fold change (volasertib) | log2 fold change [2] | log2 fold change (epoxomicin) | log2 fold change [3] | log2 fold change [4] | log2 fold change [5] | log2 fold change (rosiglitazone) | log2 fold change [6] | log2 fold change [7]
MAP3K7 (UniProt O43318) | -0.015 | -0.369 (active) | -0.008 | 0.018 | 0.032 | 0.043 | 0.046 | 0.079 | 0.079 | -0.093
MDC1 (UniProt Q14676) | 0 | -0.074 | -0.028 | 0.039 | -0.03 | 0.384 | 0.015 | 0.019 | 0.527 (active) | 0.069
MARCKSL1 (UniProt P49006) | -0.055 | 0.038 | 0.021 | -0.055 | 0.02 | -0.015 | -0.044 | 0.012 | -0.08 | 0.147
KPNA6 (UniProt O60684) | -0.225 | -0.699 (active) | 0.04 | 0.021 | -0.098 | 0.043 | 0.063 | 0.062 | 0.227 | -0.184
MEPCE (UniProt Q7L2J0) | -0.07 | -0.209 | 0.052 | -0.053 | 0.009 | -0.013 | 0.061 | -0.019 | 0.007 | -0.051
LEMD2 (UniProt Q8NC56) | -0.212 | -0.422 (active) | 0.034 | -0.002 | -0.02 | 0.028 | 0.091 | 0.023 | -0.006 | -0.338 (active)
IRAK4 (UniProt Q9NWZ3) | -0.138 | -0.299 | 0.048 | 0.038 | -0.092 | -0.033 | 0.061 | 0.042 | 0.029 | 0.013
KIF3A (UniProt Q9Y496) | 0.036 | -0.039 | -0.187 | 0.068 | -0.004 | -0.093 | 0.032 | 0.174 | -0.023 | -0.162
LMNB1 (UniProt P20700) | -0.045 | -0.308 (active) | 0.023 | 0.037 | -0.021 | 0.115 | 0.034 | -0.049 | -0.034 | 0.026
KIF1B isoform 4 (UniProt O60333) | -0.042 | -0.11 | 0.052 | 0.039 | -0.015 | -0.005 | 0.123 | 0.059 | -0.001 | -0.299 (active)
MAPK14 isoform 2 (UniProt Q16539) | -0.223 | -0.398 | -0.019 | 0.02 | 0.081 | 0.001 | 0.039 | 0.007 | -0.029 | 0.074
LUC7L2 (UniProt Q9Y383) | -0.171 | -0.345 (active) | 0.044 | -0.017 | 0.003 | -0.003 | -0.001 | 0.011 | -0.025 | -0.073
MIEF1 (UniProt Q9NQG6) | -0.053 | -0.098 | 0.031 | 0.073 | 0.019 | 0.019 | 0.054 | 0.041 | -0.018 | -0.546 (active)
LAMP2 (UniProt P13473) | 0.018 | 0.069 | -0.023 | 0.083 | -0.009 | 0.019 | 0.059 | 0.007 | -0.016 | -0.032
LSS (UniProt P48449) | 0.024 | 0.719 (active) | 0.074 | 0.129 | -0.056 | -0.024 | 0.055 | 0.077 | -0.025 | 0.384

Reference: the supplement of paper PMC10849652
